Assay results published in PubChem BioAssay (NCATS).
Inconclusive results are not listed. A call without a number means that no potency is given here. Calls of active or inactive are those of the source. Unless noted, the call rests on the fitted dose curve; in most records, active means well fitted curve in the direction sought with a large enough effect; inconclusive means small, poorly fitted or top-dose-only effect, or another doubt; inactive means no such curve, though single readings can be large; an effect the other way counts as inactive or inconclusive.

What was measured:
[1] = biological target: Mitogen-activated protein kinase 10 (Mus musculus) (UniProt Q61831); experiment: JNK3 AlphaScreen Assay (AID 530; active means well fitted curve in either direction with a large enough effect, not every such curve was filed as active;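 further: kinase came from lysate of stimulated human HepG2 cells; signal reports phosphorylation of biotinylated GST-cJun 1-79 at Ser73 with 10 µM ATP; series mostly up to about 57 µM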)
Method in brief: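 Kinase buffer: 20 mM Tris-HCl pH 7.6, 10 mM MgCl2, 1 mM DTT, 0.1 mM Na3VO4, 0.01% Tween-20; ATP 10 uM. Substrate biotin-GST-cJun(1-79), enzyme from activated HepG2 lysates. Detection by Ser73 phospho-antibody AlphaScreen.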

[2] = biological target: Cytochrome P450 3A4 (Homo sapiens) (UniProt P08684); experiment: qHTS Assay for Inhibitors and Substrates of Cytochrome P450 3A4 (AID 884); further: potency means the concentration at half of the fitted maximal effect; nearly all actives have a fitted effect of over 50% in size
Sequence of Cytochrome P450 3A4 (Homo sapiens) (P08684 whole entry, looked up): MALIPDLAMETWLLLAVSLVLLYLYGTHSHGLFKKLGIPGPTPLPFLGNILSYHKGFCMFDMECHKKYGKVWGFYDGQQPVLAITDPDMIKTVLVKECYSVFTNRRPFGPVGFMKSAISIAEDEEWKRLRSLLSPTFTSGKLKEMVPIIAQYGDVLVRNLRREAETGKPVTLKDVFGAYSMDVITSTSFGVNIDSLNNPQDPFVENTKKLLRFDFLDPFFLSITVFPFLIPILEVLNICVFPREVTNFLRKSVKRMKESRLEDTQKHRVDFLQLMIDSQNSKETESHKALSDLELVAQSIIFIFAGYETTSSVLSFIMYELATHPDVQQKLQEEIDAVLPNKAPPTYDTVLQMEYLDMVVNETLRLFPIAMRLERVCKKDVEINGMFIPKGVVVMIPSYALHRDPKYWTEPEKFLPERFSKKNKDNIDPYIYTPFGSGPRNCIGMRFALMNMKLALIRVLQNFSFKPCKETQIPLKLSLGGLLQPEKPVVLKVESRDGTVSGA
Method in brief: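 Luminescent readout of luciferin produced by CYP3A4 (20 nM) dealkylation of Luciferin-PPXE, 25 uM (its KM). NADPH-driven reaction ran 60 min at RT after 10 min compound preincubation; data scaled to 57 uM ketoconazole as 100% inhibition.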

[3] = biological target: Cytochrome P450 3A4 (Homo sapiens) (UniProt P08684); experiment: qHTS Assay for Activators of Cytochrome P450 3A4 (AID 885); further: nearly all actives have a fitted effect of over 65% in size
Method in brief: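 Human CYP3A4 dealkylates Luciferin-PPXE to luciferin, which luciferase detection converts to light. Substrate was at its KM (25uM), buffer 200mM KPO4, reaction 60 min at RT.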

For COC(=O)c1ccc(C(NC(=O)OCc2ccccc2)/C(C)=C/[C@@H](C)C(=O)NCc2nn(-c3ccccc3)nc2C)cc1 (stereo not given in full), the outcome [1] was “inactive”, the Potency [2] was 2.51 µM (active) and the Potency [3] was “inactive”.

CCCCNC(=O)C(c1ccc(OCC(=O)OC)c(C(=O)OC)c1)N(CCOC)C(=O)CCCCCN1C(=O)NC(c2ccc(-c3ccccc3)cc2)C(C(=O)OCc2ccccc2)=C1C (stereo not given) was tested, and the outcome [1] was “inactive” and the Potency [3] was “inactive”.

For COC(=O)c1ccc(C(NC(=O)OCc2ccccc2)/C(=C/[C@@H](C)C(=O)NCc2ccncc2)c2cccnc2)cc1 (stereo not given in full), the outcome [1] was “inactive”, the Potency [2] was 1.26 µM (active) and the Potency [3] was “inactive”.

With CC1=C(C(=O)OCc2ccccc2)C(c2ccc(C3CCCCC3)cc2)NC(=O)N1CCCCCC(=O)O (stereo not given) the outcome [1] was “inactive” and the Potency [3] was “inactive”.

COC(=O)c1ccc(C(/C=C/[C@@H](C)C(=O)N(C)C)NC(=O)OCc2ccccc2)cc1 (stereo not given in full) was tested, and the outcome [1] was “inactive” and the Potency [3] was “inactive”.

C[C@]1(C(=O)NCc2cc(F)cc(C(F)(F)F)c2)C=C[C@@H](Cc2ccccc2)N1C(=O)c1ccccc1 was tested, and the outcome [1] was “inactive”, the Potency [2] was 2 µM (active) and the Potency [3] was “inactive”.

With CC(=O)N1[C@H](C)C=C[C@]1(Cc1ccccc1)C(=O)NCc1ccccn1 the outcome [1] was “inactive” and the Potency [3] was “inactive”.

With CC1(C(=O)NCCN2CCOCC2)C=CCN1C(=O)c1ccccc1 (stereo not given) the outcome [1] was “inactive” and the Potency [3] was “inactive”.

With COC(=O)CNC(=O)C1(CC(C)C)C=CCN1C(C)=O (stereo not given) the outcome [1] was “inactive” and the Potency [3] was “inactive”.

With CC(=O)N1CC=CC1(CC(C)C)C(=O)NCc1cc(F)cc(C(F)(F)F)c1 (stereo not given) the outcome [1] was “inactive”, the Potency [2] was 12.6 µM (active) and the Potency [3] was “inactive”.

In the case of CC1(C)OCC(CSC2=C(SCC3COC(C)(C)O3)C(=O)c3ncccc3C2=O)O1 (stereo not given), the outcome [1] is reported as “inactive”, the Potency [2] is reported as 15.8 µM (active) and the Potency [3] is reported as “inactive”.

For CCCCCCN(C(=O)CCCCCN1C(=O)NC(c2ccc(-c3ccccc3)cc2)C(C(=O)OCc2ccccc2)=C1C)C(C(=O)NCCCC)c1ccccn1 (stereo not given), the outcome [1] was “inactive” and the Potency [3] was “inactive”.

CC(=O)N1CC=CC1(C)C(=O)O (stereo not given) was tested, and the outcome [1] was “inactive” and the Potency [3] was “inactive”.

CCCCCCN(C(=O)CCCCCN1C(=O)NC(c2ccc(-c3ccccc3)cc2)C(C(=O)OCc2ccccc2)=C1C)C(C(=O)NCCCC)c1cccc(C(=O)OC)c1 (stereo not given) was tested, and the outcome [1] was “inactive” and the Potency [3] was “inactive”.

For COC(=O)c1ccc(C(NC(=O)OCc2ccccc2)/C(=C/[C@@H](C)C(=O)NCCF)c2cccnc2)cc1 (stereo not given in full), the outcome [1] was “inactive”, the Potency [2] was 6.31 µM (active) and the Potency [3] was “inactive”.

For COCCNC(=O)[C@H](C)/C=C/C(NC(=O)OCc1ccccc1)c1ccc(C(=O)OC)cc1 (stereo not given in full), the outcome [1] was “inactive” and the Potency [3] was “inactive”.

With COC(=O)c1ccc(C(NC(=O)OCc2ccccc2)/C(F)=C/[C@@H](C)C(=O)NC2CCCCC2)cc1 (stereo not given in full) the outcome [1] was “inactive”, the Potency [2] was 3.98 µM (active) and the Potency [3] was “inactive”.

For COCCNC(=O)C1(C)C=CC2(CCCCC2)N1C(=O)c1ccccc1 (stereo not given), the outcome [1] was “inactive”, the Potency [2] was 15.8 µM (active) and the Potency [3] was “inactive”.

CNC(=O)[C@H](C)/C=C(\c1cccnc1)C(NC(=O)OCc1ccccc1)c1ccc(C(=O)OC)cc1 (stereo not given in full) was tested, and the outcome [1] was “inactive” and the Potency [3] was “inactive”.

With CC(=O)N1CC=CC1(CC(C)C)C(=O)NCc1ccc(C)o1 (stereo not given) the outcome [1] was “inactive” and the Potency [3] was “inactive”.

CNC(=O)[C@]1(C)C[C@H]1[C@H](NC(=O)[C@]1(C)C[C@H]1[C@H](NC(=O)[C@]1(C)C[C@H]1[C@H](NC(=O)[C@]1(C)C[C@H]1[C@H](NC(=O)OCc1ccccc1)c1ccccc1)c1ccccc1)c1ccccc1)c1ccccc1 was tested, and the outcome [1] was “inactive”, the Potency [2] was 12.6 µM (active) and the Potency [3] was “inactive”.

With CCCCCCN(C(=O)CCCCCN1C(=O)NC(c2cccc([N+](=O)[O-])c2)C(C(=O)OCc2ccccc2)=C1C)C(C(=O)NCCCC)c1ccc(OCC(=O)OC)c(C(=O)OC)c1 (stereo not given) the outcome [1] was “inactive”, the Potency [2] was 3.16 µM (active) and the Potency [3] was “inactive”.

For CC1=C(C(=O)OCc2ccccc2)C(c2ccccc2-c2ccccc2)NC(=O)N1CCCCCC(=O)O (stereo not given), the outcome [1] was “inactive”, the Potency [2] was 10 µM (active) and the Potency [3] was “inactive”.

For CNC(=O)C1(C)C=CC2(CCCCC2)N1C(C)=O (stereo not given), the outcome [1] was “inactive” and the Potency [3] was “inactive”.

For CC1=C(C(=O)OCc2ccccc2)C(c2ccc(C(F)(F)F)cc2)NC(=O)N1CCCCCC(=O)O (stereo not given), the outcome [1] was “inactive” and the Potency [3] was “inactive”.

In the case of CNC(=O)[C@@]1(C)C=C[C@@H](Cc2ccccc2)N1C(=O)OC, the outcome [1] is reported as “inactive” and the Potency [3] is reported as “inactive”.

For COC(=O)CNC(=O)C1(C)C=CC2(CCCCC2)N1C(C)=O (stereo not given), the outcome [1] was “inactive” and the Potency [3] was “inactive”.

For COC(=O)c1ccc(C(NC(=O)OCc2ccccc2)/C(=C/[C@@H](C)C(=O)NCc2ccccc2)c2cccnc2)cc1 (stereo not given in full), the outcome [1] was “inactive”, the Potency [2] was 3.98 µM (active) and the Potency [3] was “inactive”.

In the case of COC(=O)[C@@]1(C)C=C[C@@H](Cc2ccccc2)N1C(C)=O, the outcome [1] is reported as “inactive” and the Potency [3] is reported as “inactive”.
